Among the data in PubChem BioAssay (Tox21) are Potency values, retold here.

“And” between values parts separate entries of the source, which are not always exact repeats. Equal values may be shown once. Inconclusive results are not listed. Where a call stands in place of a potency, no number is given. The source holds several records for some structures; these can differ, active in one and inactive in another. The source made the active and inactive calls. The call rests on the fitted dose curve; in most records, active means well fitted activation curve with a large enough effect in the repeat runs; inconclusive means weak or mixed curves; inactive means flat fitted curve, though single readings scatter.
Potency means the concentration at half of the fitted maximal effect.

The nature of this assay: A CellTox Green Cytotoxicity Assay to monitor cytotoxicity in HEK293 cells - 40 hour (AID 1224871). Further: nearly all actives have a fitted effect of over 45% in size. As to conditions: CellTox Green fluorescence; series mostly up to 76.8 µM. The source says:
National Center for Advancing Translational Sciences [NCATS]
NIH Chemical Genomics Center [NCGC]
U.S. Environmental Protection Agency [EPA]
National Institutes of Environmental Health Sciences [NIEHS]
National Toxicology Program [NTP]
Cell-based models are critical for drug discovery. Determining the natural cytotoxic effects resulting from test compounds is an essential research activity. A CellTox Green Cytotoxicity Assay to monitor cytotoxicity in real time of continues cell culture during 40 hours of the compound treatment was used to screen Tox21 10K library compounds in Hek293 cells. CellTox Green Cytotoxicity Assay is a nonlytic, homogeneous, biofluorescent method to measure cytotoxicity in cell culture after experimental manipulation. The assay system uses a proprietary asymmetric cyanine dye that is excluded from viable cells but preferentially stains the dead cell's DNA. […] Viable cells produce no appreciable increases in fluorescence. Therefore, the fluorescence signal produced by the binding interaction with dead cell DNA is proportional to cytotoxicity.
The mixture of Hek293 cell suspension and reagents were dispensed at 600cells/6 ul/well in 1536-well tissue culture treated black solid bottom plates using a Multidrop dispenser. After the assay plates were incubated at a 37 C/5% CO2 incubator for 5 hours, 23 nL of compounds dissolved in DMSO, positive and negative controls was transferred to the assay plate by a pintool work station. The plates were incubated at 37 C for 40 hours. The fluorescence intensity were measured at 0h, 8h, 16h, 24h, 32h and 40h time points using ViewLux plate reader during compound treatment.
Take `CCCCC1C(=O)N(c2ccccc2)N(c2ccccc2)C1=O`: the Potency result is “inactive”. In the case of `NC(N)=NC(=O)c1nc(Cl)c(N)nc1N` it was “inactive”; in that of `Cc1cc(=O)[nH]c(=S)[nH]1`, “inactive”; in that of `OC(Cn1cncn1)(Cn1cncn1)c1ccc(F)cc1F`, “inactive”.

As to `CCCC(CCC)C(=O)O`, the Potency result is “inactive”. Next, `CCOc1ccc(NC(=O)CC(C)O)cc1` (stereo not given): “inactive”. Regarding `O=C(c1ccccc1)C(O)c1ccccc1` (stereo not given), the Potency result was “inactive”. In the case of `O=C(O)c1cccc([N+](=O)[O-])c1` it was “inactive”. In the case of `O=C(c1ccccc1)c1ccccc1`, the Potency result is “inactive”. With `CC(=O)OCC(COC(C)=O)OC(C)=O`, the Potency result was “inactive”. Next, `OCCc1ccccc1`: “inactive”; `CC(O)CN(CCN(CC(C)O)CC(C)O)CC(C)O` (stereo not given): “inactive”. Next, `C[C@]12C=CC(=O)C=C1CC[C@@H]1[C@@H]2[C@@H](O)C[C@@]2(C)[C@H]1CC[C@]2(O)C(=O)CO`: “inactive”. Next, `Cc1ccc(S(=O)(=O)NC(=O)NN2CCCCCC2)cc1`: “inactive”; `NC(=O)NC1NC(=O)NC1=O` (stereo not given): “inactive”; `CCCCOC(=O)CC(CC(=O)OCCCC)(OC(C)=O)C(=O)OCCCC`: “inactive”.

Turning to `Cc1ccc(C)c(OCCCC(C)(C)C(=O)O)c1`, the Potency entry was “inactive”.

As for `CCCNC(=O)NS(=O)(=O)c1ccc(Cl)cc1`, the Potency result was “inactive”.

`O=c1ccc2ccccc2o1`: the Potency result was “inactive”. Next, `O=C(C1CCCCC1)N1CC(=O)N2CCc3ccccc3C2C1` (stereo not given): “inactive”; `O=S(=O)(O)c1ccc2cc(O)ccc2c1`: “inactive”.

For the compound `Oc1ccc(/C=C/c2cc(O)cc(O)c2)cc1`, the Potency entry is “inactive”. Regarding `Nc1ccc(S(=O)(=O)Nc2nccs2)cc1`, the Potency result is “inactive and 43.6 µM (active)”.

On to `COc1ccc2[nH]cc(CCNC(C)=O)c2c1`, for which the Potency result was “inactive”. In the case of `Cn1c(=O)c2[nH]cnc2n(C)c1=O` it was “inactive”; in that of `O=S(=O)(O)NC1CCCCC1`, “inactive”; in that of `NC(=O)c1ccccc1O`, “inactive”. As for `N=C(N)c1ccc(OCCCCCOc2ccc(C(=N)N)cc2)cc1`, the Potency is 48.8 µM (active) and 46.8 µM (active) and inactive. Regarding `CCCCC(CC)COC(=O)/C=C/c1ccc(OC)cc1` (stereo not given), the Potency result was “inactive”.

With `NC(N)=O`, the Potency result is “inactive”. As to `O=C(O)C(=O)O`, the Potency entry was “inactive”. Turning to `O=C(O)c1[nH]n(-c2ccc(S(=O)(=O)O)cc2)c(=O)c1N=Nc1ccc(S(=O)(=O)O)cc1`, the Potency entry was “inactive”. In the case of `NS(=O)(=O)c1cc(C(=O)O)c(NCc2ccco2)cc1Cl` it was “inactive”.

Regarding `CC1(C)[C@@H]2CC[C@@]1(C)C(=O)C2`, the Potency entry is “inactive and 7.56 µM (active)”. On to `CCCC(O)C(CC)CO` (stereo not given), for which the Potency result was “inactive”. Next, `O=C(O)CCC(=O)O`: “inactive”.

`O=c1cc[nH]c(=S)[nH]1`: the Potency result is “inactive”. Turning to `C/C=C/c1ccc(OC)cc1`, the Potency result is “inactive”. In the case of `CCCN(CCC)S(=O)(=O)c1ccc(C(=O)O)cc1` it was “inactive”; in that of `O=C(O)CCCCC(=O)O`, “inactive”.
